Experimental data taken from PubChem BioAssay AID1159580 (chemical genetic matrix, 2015).
About 2,000 (36%) of roughly 5,500 compounds were called active. Roughly 18% stayed inconclusive and do not appear here. Cut-off read from the data, not from the text of the source: active = normalized growth mostly below about 0.91 (no sharp cut-off); inconclusive = no clear call, values can overlap the other calls; inactive = mostly above about 0.92. This is one part of the list.

Experiment: chemical genetic growth profiling, strain panel (AID 1159580);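 note: tested at 20 µM; growth read once vehicle control cultures reached saturation at 30 °C; 1 = growth at the plate median or of vehicle wells; lower values mean less growth of the strain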
Details: S. cerevisiae deletion strains, growth OD
[1] = locus YAL013W, strain DEP1, active compounds read low
[2] = locus YAL040C, strain CLN3, active compounds read low
[3] = locus YCL061C, strain MRC1 (second series), active compounds read low
[4] = locus YDR363W, strain ESC2, active compounds read low
[5] = locus YER002W, strain NOP16, active compounds read low
[6] = locus YGR078C, strain PAC10, active compounds read low
[7] = locus YMR263W, strain SAP30, active compounds read low
[8] = locus YMR307W, strain GAS1, active compounds read low
[9] = locus YNL175C, strain NOP13, active compounds read low
[10] = locus YNL197C, strain WHI3, active compounds read low
[11] = locus YNL224C, strain SQS1, active compounds read low
[12] = locus YOR083W, strain WHI5 (second series), active compounds read low

Measured: normalized growth

Cc1ccccc1N1CCN(S(=O)(=O)C[C@]23CCC(CC2NC(=O)[C@@H](N)CCS(C)(=O)=O)C3(C)C)CC1 (stereo partly specified)
inactive: [1] 0.995 | [2] 1.01 | [3] 1 | [4] 1 | [5] 1.04 | [6] 0.999 | locus YGR229C, strain SMI1, active compounds read low 1 | [7] 0.995 | [8] 0.99 | [9] 1.01 | [10] 1.01 | [11] 1.01 | locus YNL322C, strain KRE1, active compounds read low 0.99 | [12] 1.04

CCCN(CCC)C1Cc2cc(OC)c(OC)cc2C1
inactive: [1] 0.961 | [2] 1.05 | [3] 0.988 | [4] 0.974 | [5] 1.04 | [7] 0.985 | [8] 0.995 | [9] 1.02 | [10] 0.983 | [11] 0.994 | [12] 0.995

Clc1ccc(C(Cn2ccnc2)OCc2ccsc2Cl)c(Cl)c1 (stereo unspecified)
active: locus YAL021C, strain ccr4, active compounds read low 0.0615 | locus YAL026C, strain drs2, active compounds read low 0.0595 | locus YAL030W, strain snc1, active compounds read low 0.058 | locus YBL061C, strain skt5, active compounds read low 0.0605 | locus YBR009C, strain hhf1, active compounds read low 0.0623 | locus YBR023C, strain chs3, active compounds read low 0.0625 | locus YBR171W, strain sec66, active compounds read low 0.077 | locus YBR231C, strain swc5, active compounds read low 0.0613 | locus YBR279W, strain paf1, active compounds read low 0.0605 | locus YCL011C, strain gbp2, active compounds read low 0.0554 | locus YCL016C, strain dcc1, active compounds read low 0.0612 | locus YCL061C, strain MRC1, active compounds read low 0.0623 | locus YCL069W, strain vba3, active compounds read low 0.0601 | locus YCR088W, strain abp1, active compounds read low 0.0619 | locus YDL005C, strain med2, active compounds read low 0.0727 | locus YDL040C, strain nat1, active compounds read low 0.0591 | locus YDR001C, strain nth1, active compounds read low 0.0593 | locus YDR069C, strain doa4, active compounds read low 0.0605 | locus YDR137W, strain rgp1, active compounds read low 0.0897 | locus YDR159W, strain sac3, active compounds read low 0.0897 | locus YDR195W, strain ref2 0.109 | locus YDR297W, strain sur2, active compounds read low 0.0576 | locus YDR334W, strain swr1, active compounds read low 0.0622 | locus YDR335W, strain msn5, active compounds read low 0.0604 | locus YDR392W, strain spt3, active compounds read low 0.0929 | locus YEL003W, strain gim4, active compounds read low 0.0528 | locus YEL037C, strain rad23, active compounds read low 0.0589 | locus YEL061C, strain CIN8 (second series), active compounds read low 0.0607 | locus YER015W, strain faa2, active compounds read low 0.0602 | locus YER016W, strain bim1, active compounds read low 0.0611 | locus YER111C, strain swi4, active compounds read low 0.0729 | locus YER155C, strain BEM2 (second series), active compounds read low 0.0863 | locus YFR010W, strain ubp6, active compounds read low 0.0638 | locus YGL167C, strain pmr1, active compounds read low 0.0775 | locus YGL173C, strain kem1, active compounds read low 0.0679 | locus YGL227W, strain vid30, active compounds read low 0.0627 | locus YGL240W, strain doc1, active compounds read low 0.0751 | locus YGL253W, strain hxk2, active compounds read low 0.0532 | locus YHR013C, strain ard1, active compounds read low 0.116 | locus YHR027C, strain rpn1, active compounds read low 0.0631 | locus YHR030C, strain SLT2, active compounds read low 0.1 | locus YHR079C, strain IRE1, active compounds read low 0.111 | locus YHR142W, strain chs7, active compounds read low 0.0682 | locus YJL092W, strain hpr5, active compounds read low 0.058 | locus YJL095W, strain BCK1 (second series), active compounds read low 0.0564 | locus YJL095W, strain BCK1, active compounds read low 0.131 | locus YJL115W, strain asf1, active compounds read low 0.0715 | locus YJL129C, strain trk1, active compounds read low 0.0844 | locus YJL154C, strain vps35, active compounds read low 0.0606 | locus YJL164C, strain tpk1, active compounds read low 0.0589 | locus YJL166W, strain qcr8, active compounds read low 0.0614 | locus YJL187C, strain SWE1, active compounds read low 0.058 | locus YJR066W, strain TOR1, active compounds read low -0.00364 | locus YKL160W, strain elf1, active compounds read low 0.0664 | locus YKR026C, strain gcn3, active compounds read low 0.0641 | locus YKR091W, strain srl3, active compounds read low 0.0588 | locus YLL001W, strain dnm1, active compounds read low 0.0592 | locus YLL026W, active compounds read low 0.0585 | locus YLL041C, strain sdh2, active compounds read low 0.0592 | locus YLR027C, strain aat2, active compounds read low 0.0566 | locus YLR113W, strain HOG1, active compounds read low 0.175 | locus YLR221C, strain rsa3, active compounds read low 0.0562 | locus YLR258W, strain gsy2, active compounds read low 0.0592 | locus YLR262C, strain YPT6 (second series), active compounds read low 0.0854 | locus YLR320W, strain mms22, active compounds read low 0.083 | locus YLR342W, strain FKS1, active compounds read low 0.063 | locus YLR357W, strain rsc2, active compounds read low 0.114 | locus YLR370C, strain arc18, active compounds read low 0.0594 | locus YLR384C, strain iki3, active compounds read low 0.0608 | locus YML120C, strain ndi1, active compounds read low 0.0591 | locus YMR058W, strain fet3, active compounds read low 0.0582 | locus YMR125W, strain sto1, active compounds read low 0.0724 | locus YMR129W, active compounds read low 0.057 | locus YMR205C, strain PFK2, active compounds read low 0.0885 | locus YMR231W, strain pep5, active compounds read low 0.0835 | locus YNL071W, strain lat1, active compounds read low 0.0601 | locus YNL183C, strain NPR1, active compounds read low -4.4e-05 | locus YNL209W, strain ssb2, active compounds read low 0.0596 | locus YNL248C, strain rpa49, active compounds read low 0.0715 | locus YNL322C, strain KRE1 (second series), active compounds read low 0.0708 | locus YNR049C, strain mso1, active compounds read low 0.0574 | locus YOR001W, strain rrp6, active compounds read low 0.0652 | locus YOR070C, strain gyp1, active compounds read low 0.0829 | locus YOR080W, strain dia2, active compounds read low 0.0656 | locus YOR083W, strain WHI5, active compounds read low 0.0618 | locus YOR106W, strain vam3, active compounds read low 0.0631 | locus YOR231W, strain MKK1, active compounds read low 0.107 | locus YOR265W, strain rbl2, active compounds read low 0.0575 | locus YOR270C, strain vph1, active compounds read low 0.0903 | locus YOR290C, strain snf2, active compounds read low 0.074 | locus YPL051W, strain arl3, active compounds read low 0.0604 | locus YPL078C, strain atp4, active compounds read low 0.0629 | locus YPL106C, strain sse1, active compounds read low 0.0945 | locus YPL240C, strain hsp82, active compounds read low 0.0568 | locus YPL256C, strain CLN2, active compounds read low 0.133

Clc1ccc(C(c2ccc(Cl)cc2)n2cc[n+](CC(OCc3ccc(Cl)cc3Cl)c3ccc(Cl)cc3Cl)c2)cc1 (stereo unspecified)
inactive: [5] 1.01
active: [2] 0.071 | [3] 0.0506 | [4] 0.0687 | [6] 0.0555 | locus YJR075W, strain HOC1, active compounds read low 0.0686 | [8] 0.0652 | [9] 0.0668 | [10] 0.0718 | [11] 0.0691 | [12] 0.0706
